Sampled rows, rich in hits. Any-hit rate of the full collection: about 9.9%.
MCF10A rerep = A quantitative high throughput screen for small molecules that induce DNA re-replication in MCF 10a normal breast cells | MCF 10A DNA re-replication, Hoechst nuclear intensity, 48 h | Potency, µM (series often up to 46.1 µM), without a hit: at the top dose activity, positive = re-replication, actives largely listed as activators | 2.9% of 350,000 active | AID 624296, 2012; further: potency means the concentration at half of the fitted maximal effect; % of control where 0% means no effect; nearly all actives have a fitted effect of over 50% in size
KB-3-1 tox = qHTS assay for MDR1-selective chemotherapeutics: Primary screen using the parental adenocarcinoma cell KB-3-1; KB-3-1 viability, CellTiter-Glo ATP luminescence, 72 h; Potency, µM (top dose mostly 46.1 µM), hits mostly cytotoxic; 1.4% of 400,000 active; AID 1347075, 2019; further: potency means the concentration at half of the fitted maximal effect; on the % scale 0 is the no-effect control and ±100 the full control effect; nearly all actives have a fitted effect of over 60% in size
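Multi-concentration cytotoxicity screen in KB-3-1 cells grown in DMEM lacking phenol red with 10% FBS. After 72 h at 37 °C with compound, ATP-dependent luminescence was recorded.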
SW480 rerep = A quantitative high throughput screen for small molecules that induce DNA re-replication in SW480 colon adenocarcinoma cells; AID 624297, 2012; 1.8% of 340,000 active; Potency, µM (doses to about 46.1 µM), for inactives: top-dose re-replication activation, most hits filed as activators; SW480 DNA re-replication, Hoechst DNA content imaging, 48 h; further: potency means the concentration at half of the fitted maximal effect; % of control where 0% means no effect; nearly all actives have a fitted effect of over 55% in size
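Hoechst fluorescence of nuclei (405 nm excitation, 500-530 nm emission) measured by plate-scanning imager after 48 hr compound exposure at 37 C; re-replication scored as increased number of nuclei with elevated intensity.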
KB-V1 MDR tox = qHTS assay for MDR1-selective chemotherapeutics: Primary screen using the drug-selected MDR subline cells KB-V1 | 3.4% of 400,000 active | KB-V1 MDR cells viability, CellTiter-Glo, 72 h | Potency, µM (series often up to 46.1 µM), hits mostly cytotoxic | AID 1347076, 2019; further: potency means the concentration at half of the fitted maximal effect; on the % scale 0 is the no-effect control and ±100 the full control effect; nearly all actives have a fitted effect of over 60% in size
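KB-V1 cells (P-gp-expressing MDR subline of KB-3-1) in phenol-red-free DMEM with 10% FBS were exposed to library compounds over a concentration series for 72 h at 37 degrees C. Viability read by CellTiter-Glo luminescence; concentration-effect curves fitted after normalization.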
IL-1B inflam inh = qHTS for Inhibitors of Inflammasome Signaling: IL-1-beta AlphaLISA Primary Screen | THP-1 LPS/ATP IL-1B secretion, AlphaLISA, 16 h; active compounds read low | activity change, % at 57.5 µM | 4.7% of 360,000 active; in the data active means activity change below about -50%; inconclusive means mostly about -30% to -49%; further: on the % scale 0 is the no-effect control and ±100 the full control effect
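THP-1 cells pretreated 1 hr with compounds (up to 57.5 uM final), then stimulated with LPS (250 ng/mL final) plus ATP (1.25 mM final); secreted IL-1B measured by AlphaLISA after 16 hr, decreased signal indicating inhibition.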
The depositor's hits bear a star. Unless noted, the call rests on the fitted dose curve; in most records, active means well fitted curve in the direction sought with a large enough effect; inconclusive means small, poorly fitted or top-dose-only effect, or another doubt; inactive means no such curve, though single readings can be large; an effect the other way counts as inactive or inconclusive.

Screening COc1ccc(CC(=O)NNC2=Nc3cccc4cccc2c34)cc1 returned MCF10A rerep 21µM*, KB-3-1 tox inactive, SW480 rerep 16µM* and KB-V1 MDR tox inactive.
`O=C(CS(=O)(=O)c1cn(Cc2cccc(F)c2)c2ccccc12)N1CCOCC1` gave MCF10A rerep 0%, KB-3-1 tox inactive, SW480 rerep -8%, KB-V1 MDR tox 23µM* and IL-1B inflam inh -4.
Cc1cc(N2CCOCC2)c(F)cc1C(=O)c1ccccc1 was read as MCF10A rerep 4%, KB-3-1 tox inactive, SW480 rerep -7%, KB-V1 MDR tox 18µM* and IL-1B inflam inh -25.
Screening Cc1cc(F)ccc1S(=O)(=O)N1CCCOC1CNC(=O)C(=O)NCc1ccncc1 (centres undefined) returned MCF10A rerep -9%, KB-3-1 tox inactive, SW480 rerep -4%, KB-V1 MDR tox inactive and IL-1B inflam inh inactive.
Screening Cc1ccc(S(=O)(=O)CC(=O)Nc2ccc(S(=O)(=O)Nc3onc(C)c3C)cc2)cc1 returned MCF10A rerep -1%, KB-3-1 tox inactive, SW480 rerep 10µM*, KB-V1 MDR tox inactive and IL-1B inflam inh 27.
`CC1CCC(C(C)C)C(OC(=O)Cn2c(-c3ccc(F)cc3)[n+](C)c3ccccc32)C1` (centres undefined) gave MCF10A rerep inconclusive, KB-3-1 tox inconclusive, SW480 rerep 16µM*, KB-V1 MDR tox inactive and IL-1B inflam inh -101*.
`COc1cc(C(=O)Nc2ccc3c(c2)N(C(=O)CN2CCN(C)CC2)c2ccccc2CC3)cc(OC)c1OC` gave MCF10A rerep 16%, KB-3-1 tox inactive, SW480 rerep -6%, KB-V1 MDR tox inactive and IL-1B inflam inh -18.
`COc1cccc(CNC(=O)CCC2CCCN(C(=O)c3ccoc3)C2)c1` (centres undefined) gave MCF10A rerep -10%, KB-3-1 tox inactive, SW480 rerep 0%, KB-V1 MDR tox inactive and IL-1B inflam inh 13.
CCCn1nc(C(=O)NNC(=O)CSC(C)C(=O)Nc2cc(C)on2)c2ccccc2c1=O (centres undefined) was read as MCF10A rerep 1%, KB-3-1 tox inactive, SW480 rerep -3%, KB-V1 MDR tox inactive and IL-1B inflam inh -4.
`CC(=O)Nc1ccc(NC(=O)C/C(C)=N/NC(=O)COc2cc(C)c(Br)cc2Br)cc1` gave MCF10A rerep 10%, KB-3-1 tox inactive, SW480 rerep -3%, KB-V1 MDR tox inactive and IL-1B inflam inh 26.
`N=c1nc(N)nc2n1NC(c1ccc(F)cc1)=CS2` gave MCF10A rerep inconclusive, KB-3-1 tox inactive, SW480 rerep -1%, KB-V1 MDR tox 1.3µM* and IL-1B inflam inh inconclusive.
CCc1cc(=S)n2c([nH]c3ccccc32)c1C#N was read as MCF10A rerep inconclusive, KB-3-1 tox inconclusive, SW480 rerep inconclusive, KB-V1 MDR tox 5.8µM* and IL-1B inflam inh 0.
For N#CCCCCN1CCCC1 the results were MCF10A rerep -1%, KB-3-1 tox inactive, SW480 rerep 0%, KB-V1 MDR tox inactive and IL-1B inflam inh 4.
Cc1c(C(=O)N2CCC(C(N)=O)CC2)oc2ccc(Br)cc12 was read as MCF10A rerep 8%, KB-3-1 tox inactive, SW480 rerep inconclusive, KB-V1 MDR tox inactive and IL-1B inflam inh 9.
For Nc1nc(NCc2ccc(Cl)c(Cl)c2)c2[nH]cnc2n1 the results were KB-3-1 tox inactive and KB-V1 MDR tox inactive.
Screening Cc1ccc(CNCC(O)(c2ccccc2)c2ccc(F)cc2)cc1 (centres undefined) returned MCF10A rerep 21%, KB-3-1 tox inactive, SW480 rerep 4%, KB-V1 MDR tox 18µM* and IL-1B inflam inh -17.
`CCc1nc2sc3c(c2c(=O)n1NC(=O)CCl)CCCC3` gave MCF10A rerep inconclusive, KB-3-1 tox inactive, SW480 rerep 17%, KB-V1 MDR tox inconclusive and IL-1B inflam inh -77*.
`[O-][n+]1c(/C=C/c2ccccc2)ccc2ccccc21` gave MCF10A rerep 21µM*, KB-3-1 tox inconclusive, SW480 rerep 18µM*, KB-V1 MDR tox inactive and IL-1B inflam inh -10.
Screening CCOC(=O)C1CCN(C(=O)c2ccc3c(=O)n4nc(Nc5cc(C)ccc5C)sc4nc3c2)CC1 returned MCF10A rerep 8%, KB-3-1 tox inconclusive, SW480 rerep inconclusive, KB-V1 MDR tox inactive and IL-1B inflam inh 33.
For O=S(=O)(c1ccc(Cl)cc1)N1CCN(Cc2c[nH]c3ccccc23)CC1 the results were MCF10A rerep -1%, KB-3-1 tox inactive, SW480 rerep -4%, KB-V1 MDR tox inactive and IL-1B inflam inh 4.
Screening CCc1ccccc1NC(=O)CN(C)C(=O)CSc1nnc(Nc2cccc(C)c2C)s1 returned MCF10A rerep 15%, KB-3-1 tox inactive, SW480 rerep -4%, KB-V1 MDR tox 18µM* and IL-1B inflam inh inconclusive.
`CCc1cc2c(NCC3CCCO3)ncnc2s1` (centres undefined) gave MCF10A rerep 17%, KB-3-1 tox inconclusive, SW480 rerep 2%, KB-V1 MDR tox 16µM* and IL-1B inflam inh 30.
`Cc1ccc2c(c1)C1CN(C)CCC1N2C(=O)COc1ccc(N(C)C(=O)C(C)(C)C)cc1` (centres undefined) gave MCF10A rerep 16%, KB-3-1 tox inactive, SW480 rerep -1%, KB-V1 MDR tox inactive and IL-1B inflam inh -76*.
For CCN(CC)C(=O)Cn1c(=O)n(-c2ccc(OC)cc2OC)c(=O)c2c(C)c(C(=O)N(CC)CC)sc21 the results were KB-3-1 tox inactive and KB-V1 MDR tox inactive.
c1ccc(CSc2ccc3nnc(-c4cccnc4)n3n2)cc1 was read as MCF10A rerep 2%, KB-3-1 tox inactive, SW480 rerep -10%, KB-V1 MDR tox 18µM* and IL-1B inflam inh 48.
`CCOC(=O)c1sc(NC(=O)CSc2n[nH]c(-c3ccccc3)n2)c(C#N)c1C` gave MCF10A rerep 8.2µM*, KB-3-1 tox inactive, SW480 rerep 1%, KB-V1 MDR tox inconclusive and IL-1B inflam inh -16.
Screening NC(Cc1ccc(O)c([N+](=O)[O-])c1)C(=O)O (centres undefined) returned MCF10A rerep inconclusive, KB-3-1 tox inactive, SW480 rerep -4%, KB-V1 MDR tox inactive and IL-1B inflam inh 0.
`CCc1ccc2[nH]c(=O)c(CN(CCN(CC)CC)C(=S)NCc3ccco3)cc2c1` gave MCF10A rerep 6%, KB-3-1 tox 23µM*, SW480 rerep -31%, KB-V1 MDR tox inconclusive and IL-1B inflam inh -64*.
`Cc1c(C(=O)NCc2cccc(Cl)c2)sc(=O)n1Cc1ccc(F)cc1` gave KB-3-1 tox inactive, KB-V1 MDR tox inconclusive and IL-1B inflam inh -58*.

Bioassay records: PubChem BioAssay, National Center for Advancing Translational Sciences (NCATS)
